Screening results from PubChem.
The list is a sample of the results.
aSyn UTR act: Activators working through SNCA 5'UTR binding (MLPCN); alpha-synuclein 5'UTR reporter, activators screen; activity score, % (tested at 7.5 µM), hits read low; actives 7.1% (n = 300,000); in the data active means activity score below about -60%
The depositor's hits bear a star.

SMILES	aSyn UTR act
Cc1ccc(Nc2nc(-c3ccc(F)cc3)cs2)nc1	-175*
CC1(C)CCCN(Cc2c(O)ccc3c(=O)c(-c4nc5ccccc5s4)c(N)oc23)C1	-125*
O=C(CCCOc1ccc(Cl)cc1Cl)Nc1ccccc1C(=O)O	-83*
Cc1nc(-c2ccccc2)sc1C(=O)Nc1ccccc1F	-66*
CCCN1CCC(=O)N([C@H](CSc2ccc(C)cc2)CC(C)C)CC1	-175*
ClC1=C(Cl)C(Cl)=C(Cl)C1=C/C=C/c1ccccc1	113
CCCSc1nnc(NC(=O)Nc2ccccc2OC)s1	-144*
CC#CC(=O)N1CCC(n2nccc2NC(=O)c2ccc3c(c2)OCO3)CC1	-83*
O=C(Nc1cccc(C(=O)O)c1)Nc1ccc2c(c1)OCO2	99
O=C(NC(=S)Nc1cccc(O)c1)c1ccco1	-131*
O=C(NC1=NCCS1)C12CC3CC(C1)CC(C(=O)NC1=NCCS1)(C3)C2	-71*
CCOc1cc(/C=C(\C#N)C(N)=O)ccc1OCc1c(C)no[n+]1[O-]	-63*
Cc1ccc(NC(=O)/C(C#N)=C(\N)C(Cl)(Cl)Cl)nc1	-68*
CCc1cc2c(=O)n3c(nc2s1)-c1[nH]c2ccc(OC)cc2c1CC3	-103*
Cc1c(/C(O)=C2/C(=O)C(=O)N(CCN3CCOCC3)C2c2cccs2)cnn1-c1ccccc1 (stereo not given)	-155*
O=[N+]([O-])c1cc(CN2CCN(c3cccc(C(F)(F)F)c3)CC2)c2cccnc2c1O	71
O=C(N/N=C/C(Cl)=C\c1ccccc1)c1ccco1	-224*
O=C(/C(C=Nc1ccc(F)cc1)=C(/O)c1ccco1)C(F)(F)F	-113*
CCC(C)c1ccc(NC(=O)N2CCOCC2)cc1 (stereo not given)	-102*
Nc1ccc(Nc2nc(-c3cc4ccccc4oc3=O)cs2)cc1	-200*
Cc1cc(=O)n2[nH]c(-c3ccc(F)cc3)cc2n1	-64*
CC(=O)Oc1ccc2cc(-c3ccccc3)c(=O)oc2c1	-163*
COc1ccc2nc3cccc(OC)c3nc2c1	-105*
O=C(CNC(=O)c1ccccc1)OC1CCCCC1	-98*
Cc1ccc(OC(=O)c2cccc([N+](=O)[O-])c2)c(-n2nc3ccccc3n2)c1	-278*
SMILES	aSyn UTR act
O=C(Nc1ncc(Cl)cn1)c1cccs1	-69*
O=C(Nc1cccc(Cl)c1)Nc1nccs1	-159*
COc1ccc(C(=O)Nc2nc(C)c(C)s2)cc1OC	-142*
Fc1cccc(Cl)c1Cc1noc(/C=C/c2ccccc2)n1	-209*
CCc1ccc(OC(=O)Nc2ccccc2)cc1	-159*
Cc1cc(C)nc(NC(=O)CSc2nc3ccccc3s2)n1	-203*
Cc1c(CCC(=O)N[C@@H](C)C(=O)O)c(=O)oc2cc3oc4c(c3cc12)CCCC4	71
CCCc1ccc(OCc2ccc(C(=O)N/N=C/c3cccnc3)o2)cc1	-143*
COc1ccccc1C(=O)Nc1nnc(-c2ccc(F)cc2)s1	-132*
COc1ccc(-c2ncc(CN3CCN(CCC(C)C)C(CCO)C3)cn2)cc1 (stereo not given)	-111*
COc1ccc(/C=N/NC(=O)c2cccc(NC(=O)c3ccccc3Cl)c2)cc1	-99*
CN(C)/C=C/C(=O)/C=C/c1ccc(Cl)cc1	-180*
Oc1ccc(/C=N/Nc2ccnc3cc(Cl)ccc23)c(O)c1	-227*
Cc1nn(-c2cccc(C(F)(F)F)c2)c(Cl)c1/C=N/Nc1cccc(C(=O)O)c1	-108*
COc1ccc(-c2cn3ccccc3n2)cc1OC	-171*
O=C(Cc1ccc(Br)cc1)N1CCCCCC1	-176*
O=C(Nc1ccc(CN2CCOCC2)cc1)c1ccc(Br)o1	-104*
Cc1nn(-c2ccccc2)c(Cl)c1/C=N/Nc1nnc(C)c(=O)[nH]1	-62*
Cc1nn(C)cc1/C=C/C(=O)c1ccc(O)cc1	-229*
CCOC(=O)/C(=N/Nc1ccc(C)cc1)S(=O)(=O)c1ccc(Cl)cc1	-142*
CC(/C=N/NC(=O)c1ccccc1F)=C\c1ccccc1	-138*
CCc1ccc2[nH]c(=O)c(CN(CCN(CC)CC)C(=O)Nc3ccccc3OC)cc2c1	-62*
Cn1c(=O)c(-c2cc(Br)ccc2N)nc2ccccc21	-64*
CC(C#Cc1ccc2c(c1)COc1c3ccccc3nn1-2)OC(C)(C)C (stereo not given)	-114*
CCCc1cc(C(=O)Nc2ccc(OC)cc2[N+](=O)[O-])cs1	-100*
SMILES	aSyn UTR act
COc1ccc(C(=O)Nc2ccc(S(=O)(=O)N(C)c3ccccc3)cc2)cc1	-74*
COc1ccc(-c2cn3cccc(C)c3n2)cc1Br	-259*
O=C(Nc1nnc(-c2ccccc2Cl)s1)c1ccccc1F	-173*
Fc1ccc(-c2nnc(-c3ccc(F)cc3)o2)cc1	-185*
CC(=O)c1ccc(NC(=O)Oc2ccccc2)cc1	-63*
CC(=O)n1nc(-c2ccc(Cl)cc2)nc1NCc1ccco1	-117*
COc1ccc(C2=Nn3c(nnc3-c3ccncc3)SC2)cc1OC	72
CC(/C=N/NC(=O)c1nnn(-c2nonc2N)c1C(C)C)=C\c1ccccc1	-81*
C=CCn1cnc2c(nnn2-c2ccc(C)c(C)c2)c1=O	-122*
COc1ccc(-c2csc(Nc3ncccn3)n2)cc1C	-76*
O=C(c1cnsn1)N1CCC(CO)(Cc2cccc(F)c2)CC1	-138*
CC(SC1=NCCS1)C(=O)Nc1nnc(-c2ccc(Cl)cc2)s1 (stereo not given)	-63*
N#C/C(=C\c1cn(Cc2cccc(F)c2)c2ccccc12)C(=O)NCc1ccco1	65
COC(=O)c1ccc(COc2ccccc2/C=N/NS(=O)(=O)c2ccc(C)cc2)cc1	-69*
COc1ccc(C2=NOC(C(=O)NCc3ccc(F)cc3)C2)cc1OC (stereo not given)	82
N=C1C(c2nc3ccccc3s2)=C(O)CN1c1ccccc1	-120*
COc1ccccc1C(=O)NN=C1CCN(Cc2ccccc2)CC1	-73*
O=C(N/N=C/c1cn(-c2cccs2)nc1-c1ccccc1)c1ccccc1Br	-73*
O=C(Nc1nc2ccccc2[nH]1)c1ccc(F)c(S(=O)(=O)N2CCOCC2)c1	-99*
Cc1cc(-c2ccco2)c(C#N)c2nc3ccccc3n12	-100*
COC(=O)c1ccccc1SC(CC(=O)c1ccccc1)c1ccc(F)cc1 (stereo not given)	-68*
CCOc1ccc(N/C=C/C(=O)c2ccc(OC)c(OC)c2)cc1	-175*
O=C1N(c2ccccc2)C[C@@H]2C[C@@H](c3cc4ccccc4o3)N3CCC[C@@]123	-594*
CCCCN1CCc2c([nH]c3c(C)cccc23)C1=O	-150*
COc1cc(C(=O)N/N=C/c2cn(Cc3cccc(F)c3)c3ccccc23)ccc1O	62
SMILES	aSyn UTR act
Cc1cc(O)ccc1Nc1nc2ccccc2nc1Nc1ccc(O)cc1C	-106*
Cc1snc(SCC(=O)c2ccc(Cl)cc2)c1C#N	-140*
O=C1CC(c2ccc3c(c2)OCCO3)Oc2ccc([N+](=O)[O-])cc21 (stereo not given)	-163*
c1ccc(-c2cccc(-c3ccccn3)n2)nc1	77
Cc1ccccc1NC(=O)Nc1ccc2c(c1)CCC2	-141*
COc1ccccc1C(=O)Nc1nc(-c2cccs2)c(NC(C)=O)s1	-128*
Cc1ccc(NCCC(=O)c2cccs2)cc1	-164*
